Laboratory results from PubChem BioAssay.
The source made the active and inactive calls.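 Rule for the calls, unless noted: active = compounds that lower survival of HCT116 colon cancer cells in the luminescence readout, no numeric limit stated; inactive = the rest.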

assay: glucagon-like peptide 1 release enhancers, primary assay, NCI-H716 cell line, NPC library (AID 1117341;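 active = compound raises GLP1 secretion from the human gut endocrine cells, with no numeric limit stated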; note: reference of the scale not given here); settings: NCI-H716 cells, at 10 µM, hits give high values

Row | Structure (SMILES) | GLP1 secretion stimulation
1 | CCC1=C(C)CN(C(=O)NCCc2ccc(S(=O)(=O)NC(=O)NC3CCC(C)CC3)cc2)C1=O (stereo not drawn) | 2.3% (inactive)
2 | Nc1nc2c(ncn2CCC(CO)CO)c(=O)[nH]1 | 1.1% (inactive)
3 | Cn1nnc2c(C(N)=O)ncn2c1=O | -2.4% (inactive)
4 | Nc1ccc(O)c(C(=O)O)c1 | -4.4% (inactive)
5 | CC1CCN(CCCC(=O)c2ccc(F)cc2)CC1 | -0.3% (inactive)
6 | COC(=O)C1=C(C)NC(C)=C(C(=O)OC(C)C)C1c1cccc2nonc12 (stereo not drawn) | -2.4% (inactive)
7 | OCCOCCN1CCN(C2=Nc3ccccc3Sc3ccccc32)CC1 | 2.3% (inactive)
8 | Nc1nc(N)nc(-c2cc(Cl)ccc2Cl)n1 | -1.2% (inactive)
9 | CCc1c2c(nc3ccc(OC(=O)N4CCC(N5CCCCC5)CC4)cc13)-c1cc3c(c(=O)n1C2)COC(=O)[C@]3(O)CC | 24% (active)
10 | COc1ccc(C2CNC(=O)C2)cc1OC1CCCC1 (stereo not drawn) | 4.4% (inactive)
11 | CN1CCCCC1CCN1c2ccccc2Sc2ccc(S(C)=O)cc21 (stereo not drawn) | 12.7% (inactive)
12 | O=C(O)/C=C/c1ccc(Cn2ccnc2)cc1 | 5.1% (inactive)
13 | COc1ccc2nc(S(=O)Cc3ncc(C)c(OC)c3C)[nH]c2c1 (stereo not drawn) | 1.7% (inactive)
14 | CCN1CCCC1CNC(=O)c1cc(S(=O)(=O)CC)c(N)cc1OC (stereo not drawn) | -4.7% (inactive)
15 | CCOC(=O)OC(C)OC1=C(C(=O)Nc2ccccn2)N(C)S(=O)(=O)c2ccccc21 (stereo not drawn) | 1% (inactive)
16 | O=C(NCCO[N+](=O)[O-])c1cccnc1 | -1.4% (inactive)
17 | CC[N+](C)(CC)CCOC(=O)C(O)(c1ccccc1)C1CCCCC1 (stereo not drawn) | -3.3% (inactive)
18 | CNS(=O)(=O)Cc1ccc2[nH]cc(CCN(C)C)c2c1 | 1.4% (inactive)
19 | CCc1nn(CCCN2CCN(c3cccc(Cl)c3)CC2)c(=O)n1CCOc1ccccc1 | -2.9% (inactive)
20 | OCc1cc(C(O)CNCCCCCCOCCCCc2ccccc2)ccc1O (stereo not drawn) | -0.4% (inactive)

assay: HCT116 colon cancer cell growth inhibition, primary screen, CellTiter-Glo luminescence, NPC library (AID 1117342); settings: at 20 µM (top of the series)

Row | Structure (SMILES) | inhibition of viability
21 | CCOC(=O)C1=C(C)NC(C)=C(C(=O)OC)C1c1cccc(Cl)c1Cl (stereo not drawn) | 110% (active)
22 | O=C(NCCN1CCOCC1)c1ccc(Cl)cc1 | -2.6% (inactive)
23 | CCOc1cc(CC(=O)N[C@@H](CC(C)C)c2ccccc2N2CCCCC2)ccc1C(=O)O | 29.7% (inactive)
24 | COCCCC/C(=N\OCCN)c1ccc(C(F)(F)F)cc1 | 37.3% (inactive)
25 | COc1ccccc1N1CCN(CC(O)COc2cccc3ccccc23)CC1 (stereo not drawn) | 64.7% (active)
26 | CC(C)NCC(O)COc1ccc(CCOCC2CC2)cc1 (stereo not drawn) | 14.2% (inactive)
27 | COc1cc2nc(N3CCN(C(=O)C4CCCO4)CC3)nc(N)c2cc1OC (stereo not drawn) | -9.1% (inactive)
28 | c1cnc(N2CCN(Cc3ccc4c(c3)OCO4)CC2)nc1 | 4.13% (inactive)
29 | CCOC(=O)c1ncn2c1CN(C)C(=O)c1cc(F)ccc1-2 | 0.15% (inactive)
30 | CC(C)NCC(O)COc1ccc(COCCOC(C)C)cc1 (stereo not drawn) | -3.93% (inactive)
31 | CN1CCC(=C2c3ccccc3C=Cc3ccccc32)CC1 | 39% (inactive)
32 | Cc1ncc([N+](=O)[O-])n1CC(O)CCl (stereo not drawn) | 0.2% (inactive)
33 | CCc1oc2ccccc2c1C(=O)c1cc(Br)c(O)c(Br)c1 | 124% (active)
34 | O=C(CCNNC(=O)c1ccncc1)NCc1ccccc1 | -8.3% (inactive)
35 | Oc1ccc(C2CNCCc3c2cc(O)c(O)c3Cl)cc1 (stereo not drawn) | 50.2% (active)
36 | O=C1CC2(CCCC2)CC(=O)N1CCCCN1CCN(c2ncccn2)CC1 | 39.4% (inactive)
37 | Cc1cccc(C)c1OCC(C)N (stereo not drawn) | 5.27% (inactive)
38 | CN1CCC(=C2c3ccccc3CC(=O)c3sccc32)CC1 | 15.7% (inactive)
39 | CCC1=C(C)CN(C(=O)NCCc2ccc(S(=O)(=O)NC(=O)NC3CCC(C)CC3)cc2)C1=O (stereo not drawn) | 2.4% (inactive)

Row | Structure (SMILES) | inhibition of viability
40 | Nc1nc2c(ncn2CCC(CO)CO)c(=O)[nH]1 | 6.65% (inactive)
41 | Cn1nnc2c(C(N)=O)ncn2c1=O | 1.9% (inactive)
42 | Nc1ccc(O)c(C(=O)O)c1 | 6.8% (inactive)
43 | CC1CCN(CCCC(=O)c2ccc(F)cc2)CC1 | 45.7% (inactive)
44 | COC(=O)C1=C(C)NC(C)=C(C(=O)OC(C)C)C1c1cccc2nonc12 (stereo not drawn) | 48.4% (inactive)
45 | OCCOCCN1CCN(C2=Nc3ccccc3Sc3ccccc32)CC1 | 10.6% (inactive)
46 | Nc1nc(N)nc(-c2cc(Cl)ccc2Cl)n1 | -27.9% (inactive)
47 | CCc1c2c(nc3ccc(OC(=O)N4CCC(N5CCCCC5)CC4)cc13)-c1cc3c(c(=O)n1C2)COC(=O)[C@]3(O)CC | 50.8% (active)
48 | COc1ccc(C2CNC(=O)C2)cc1OC1CCCC1 (stereo not drawn) | 13.6% (inactive)
49 | CN1CCCCC1CCN1c2ccccc2Sc2ccc(S(C)=O)cc21 (stereo not drawn) | 36.7% (active)
50 | O=C(O)/C=C/c1ccc(Cn2ccnc2)cc1 | 6.1% (inactive)
51 | COc1ccc2nc(S(=O)Cc3ncc(C)c(OC)c3C)[nH]c2c1 (stereo not drawn) | -0.23% (inactive)
52 | CCN1CCCC1CNC(=O)c1cc(S(=O)(=O)CC)c(N)cc1OC (stereo not drawn) | -1.4% (inactive)
53 | CCOC(=O)OC(C)OC1=C(C(=O)Nc2ccccn2)N(C)S(=O)(=O)c2ccccc21 (stereo not drawn) | 8.6% (inactive)
54 | O=C(NCCO[N+](=O)[O-])c1cccnc1 | 6% (inactive)
55 | CC[N+](C)(CC)CCOC(=O)C(O)(c1ccccc1)C1CCCCC1 (stereo not drawn) | 0.4% (inactive)
56 | CNS(=O)(=O)Cc1ccc2[nH]cc(CCN(C)C)c2c1 | -2.93% (inactive)
57 | CCc1nn(CCCN2CCN(c3cccc(Cl)c3)CC2)c(=O)n1CCOc1ccccc1 | 85.7% (active)
58 | OCc1cc(C(O)CNCCCCCCOCCCCc2ccccc2)ccc1O (stereo not drawn) | 44.6% (inactive)
